We go through one molecule from ChEMBL document CHEMBL2218924, “A broad activity screen in support of a chemogenomic map for kinase signalling research and drug discovery” (Biochem J, 2013).

For test [1], the target named is T1, Ephrin type-B receptor 1 (Homo sapiens) (UniProt P54762).
T1 sequence (whole entry): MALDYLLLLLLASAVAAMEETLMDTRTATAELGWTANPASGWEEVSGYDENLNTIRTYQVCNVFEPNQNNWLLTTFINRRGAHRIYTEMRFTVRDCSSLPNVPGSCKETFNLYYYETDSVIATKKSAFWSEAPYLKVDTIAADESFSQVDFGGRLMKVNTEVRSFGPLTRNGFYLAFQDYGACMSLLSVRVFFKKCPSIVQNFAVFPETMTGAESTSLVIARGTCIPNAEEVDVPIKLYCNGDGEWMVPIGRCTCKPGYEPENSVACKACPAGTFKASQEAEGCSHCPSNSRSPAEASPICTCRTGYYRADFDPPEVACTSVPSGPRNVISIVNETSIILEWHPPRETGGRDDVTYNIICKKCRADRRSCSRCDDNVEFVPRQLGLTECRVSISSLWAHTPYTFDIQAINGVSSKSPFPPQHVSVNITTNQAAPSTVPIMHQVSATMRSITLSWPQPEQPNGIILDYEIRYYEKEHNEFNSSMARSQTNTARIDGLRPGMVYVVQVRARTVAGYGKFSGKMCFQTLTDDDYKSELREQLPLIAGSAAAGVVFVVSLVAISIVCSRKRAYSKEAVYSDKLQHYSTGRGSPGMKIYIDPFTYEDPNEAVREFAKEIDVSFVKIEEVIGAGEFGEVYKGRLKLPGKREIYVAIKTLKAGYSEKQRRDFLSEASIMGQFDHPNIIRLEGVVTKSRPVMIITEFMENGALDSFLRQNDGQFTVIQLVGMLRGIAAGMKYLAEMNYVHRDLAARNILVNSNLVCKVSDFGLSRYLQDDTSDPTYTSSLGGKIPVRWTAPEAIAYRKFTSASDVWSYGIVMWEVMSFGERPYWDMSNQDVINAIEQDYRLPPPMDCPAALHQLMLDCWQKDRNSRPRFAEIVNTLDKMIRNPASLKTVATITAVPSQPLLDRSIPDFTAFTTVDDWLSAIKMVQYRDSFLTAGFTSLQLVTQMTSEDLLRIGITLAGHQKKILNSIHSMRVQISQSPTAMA
As to conditions: at 10 µM; call rule not given here.

In test [2] the target is T2, Ephrin type-B receptor 2 (Homo sapiens) (UniProt P29323).
T2 sequence (whole entry): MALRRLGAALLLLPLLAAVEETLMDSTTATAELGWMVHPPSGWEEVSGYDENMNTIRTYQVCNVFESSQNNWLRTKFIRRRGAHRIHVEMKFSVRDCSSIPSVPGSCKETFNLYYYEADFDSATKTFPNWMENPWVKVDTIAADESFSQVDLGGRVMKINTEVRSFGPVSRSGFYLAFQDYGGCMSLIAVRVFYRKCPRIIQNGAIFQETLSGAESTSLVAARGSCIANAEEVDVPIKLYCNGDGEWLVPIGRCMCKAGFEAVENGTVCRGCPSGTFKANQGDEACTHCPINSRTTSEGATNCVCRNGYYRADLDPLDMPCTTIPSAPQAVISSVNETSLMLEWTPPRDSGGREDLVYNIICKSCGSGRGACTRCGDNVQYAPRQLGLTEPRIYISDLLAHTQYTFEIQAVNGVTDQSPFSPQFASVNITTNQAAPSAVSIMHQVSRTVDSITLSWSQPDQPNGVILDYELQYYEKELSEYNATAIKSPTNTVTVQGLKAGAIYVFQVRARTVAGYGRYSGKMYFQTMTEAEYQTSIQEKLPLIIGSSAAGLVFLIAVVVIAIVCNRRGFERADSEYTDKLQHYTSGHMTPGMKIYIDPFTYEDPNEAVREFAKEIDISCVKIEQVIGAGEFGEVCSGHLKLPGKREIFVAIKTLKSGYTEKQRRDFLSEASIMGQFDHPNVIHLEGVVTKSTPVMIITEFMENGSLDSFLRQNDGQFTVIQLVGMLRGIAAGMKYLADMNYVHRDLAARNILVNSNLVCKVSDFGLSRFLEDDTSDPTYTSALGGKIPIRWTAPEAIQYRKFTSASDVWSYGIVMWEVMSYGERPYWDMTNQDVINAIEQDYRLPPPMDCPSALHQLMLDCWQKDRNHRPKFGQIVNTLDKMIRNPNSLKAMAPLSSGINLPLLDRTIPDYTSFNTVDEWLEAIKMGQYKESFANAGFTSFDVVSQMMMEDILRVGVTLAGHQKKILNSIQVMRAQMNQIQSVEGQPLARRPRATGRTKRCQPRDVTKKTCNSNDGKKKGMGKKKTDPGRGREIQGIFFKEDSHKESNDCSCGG
As to conditions: at 1 µM.

Test [3] has as its target T2, Ephrin type-B receptor 2 (Homo sapiens). The note with it: at 10 µM.
Test [4] addresses T3, Ephrin type-B receptor 3 (Homo sapiens) (UniProt P54753).
T3 sequence (whole entry): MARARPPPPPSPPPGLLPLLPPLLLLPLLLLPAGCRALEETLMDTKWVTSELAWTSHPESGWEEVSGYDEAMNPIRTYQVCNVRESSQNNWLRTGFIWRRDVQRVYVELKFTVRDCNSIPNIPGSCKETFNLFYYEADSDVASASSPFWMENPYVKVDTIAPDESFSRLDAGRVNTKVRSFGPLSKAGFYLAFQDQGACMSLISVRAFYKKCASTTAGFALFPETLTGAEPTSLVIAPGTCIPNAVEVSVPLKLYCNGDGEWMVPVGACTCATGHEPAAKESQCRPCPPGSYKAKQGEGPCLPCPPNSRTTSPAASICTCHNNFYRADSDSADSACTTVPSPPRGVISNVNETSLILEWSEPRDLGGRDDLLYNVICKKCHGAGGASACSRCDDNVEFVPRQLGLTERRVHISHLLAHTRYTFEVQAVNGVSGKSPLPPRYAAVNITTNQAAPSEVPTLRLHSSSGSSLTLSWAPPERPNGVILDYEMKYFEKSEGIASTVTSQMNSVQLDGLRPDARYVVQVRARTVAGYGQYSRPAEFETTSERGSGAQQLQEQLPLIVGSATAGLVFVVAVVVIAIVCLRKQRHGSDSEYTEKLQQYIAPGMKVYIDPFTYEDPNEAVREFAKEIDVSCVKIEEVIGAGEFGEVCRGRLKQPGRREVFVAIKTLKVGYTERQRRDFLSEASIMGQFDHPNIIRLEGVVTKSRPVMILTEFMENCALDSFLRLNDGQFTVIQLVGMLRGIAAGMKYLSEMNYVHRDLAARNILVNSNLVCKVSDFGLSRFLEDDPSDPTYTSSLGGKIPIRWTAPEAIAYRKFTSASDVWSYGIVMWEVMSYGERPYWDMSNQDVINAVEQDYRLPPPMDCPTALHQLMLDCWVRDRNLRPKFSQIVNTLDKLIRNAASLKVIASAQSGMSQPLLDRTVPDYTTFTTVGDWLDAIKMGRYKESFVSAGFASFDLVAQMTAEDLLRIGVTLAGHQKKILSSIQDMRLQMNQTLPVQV
As to conditions: at 1 µM.

Test [5] concerns the target T3, Ephrin type-B receptor 3 (Homo sapiens). As to conditions: at 10 µM.
Test [6] has as its target T4, Ephrin type-B receptor 4 (Homo sapiens) (UniProt P54760).
T4 sequence (whole entry): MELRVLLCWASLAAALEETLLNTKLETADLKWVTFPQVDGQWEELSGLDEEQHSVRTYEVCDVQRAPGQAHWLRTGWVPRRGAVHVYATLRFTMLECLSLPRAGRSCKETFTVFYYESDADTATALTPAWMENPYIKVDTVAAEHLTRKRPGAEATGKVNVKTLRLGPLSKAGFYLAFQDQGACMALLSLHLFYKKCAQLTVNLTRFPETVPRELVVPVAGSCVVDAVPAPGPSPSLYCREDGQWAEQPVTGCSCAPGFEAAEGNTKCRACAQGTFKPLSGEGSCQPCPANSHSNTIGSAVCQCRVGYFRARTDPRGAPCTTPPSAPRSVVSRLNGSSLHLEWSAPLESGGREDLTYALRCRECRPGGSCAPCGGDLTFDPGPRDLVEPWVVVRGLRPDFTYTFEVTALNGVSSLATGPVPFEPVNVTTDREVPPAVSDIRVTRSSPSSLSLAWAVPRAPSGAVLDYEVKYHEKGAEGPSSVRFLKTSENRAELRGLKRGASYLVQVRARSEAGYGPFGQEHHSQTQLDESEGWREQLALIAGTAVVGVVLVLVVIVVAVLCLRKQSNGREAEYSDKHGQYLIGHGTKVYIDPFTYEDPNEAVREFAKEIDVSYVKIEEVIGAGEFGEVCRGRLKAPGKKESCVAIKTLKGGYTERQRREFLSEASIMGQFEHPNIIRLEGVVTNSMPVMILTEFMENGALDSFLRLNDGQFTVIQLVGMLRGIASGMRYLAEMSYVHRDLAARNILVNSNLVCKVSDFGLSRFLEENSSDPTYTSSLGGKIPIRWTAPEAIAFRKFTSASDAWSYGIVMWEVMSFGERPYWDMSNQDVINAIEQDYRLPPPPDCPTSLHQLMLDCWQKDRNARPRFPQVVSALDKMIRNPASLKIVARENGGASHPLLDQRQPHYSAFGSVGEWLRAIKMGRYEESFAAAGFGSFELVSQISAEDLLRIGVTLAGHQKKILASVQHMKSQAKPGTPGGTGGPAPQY
As to conditions: at 1 µM.

The target of test [7] is T4, Ephrin type-B receptor 4 (Homo sapiens). The note with it: at 10 µM.
The target in test [8] is Receptor tyrosine-protein kinase erbB-4 (Homo sapiens) (UniProt Q15303). The note with it: at 1 µM.
Receptor tyrosine-protein kinase erbB-4 (Homo sapiens), sequence (Q15303 whole entry): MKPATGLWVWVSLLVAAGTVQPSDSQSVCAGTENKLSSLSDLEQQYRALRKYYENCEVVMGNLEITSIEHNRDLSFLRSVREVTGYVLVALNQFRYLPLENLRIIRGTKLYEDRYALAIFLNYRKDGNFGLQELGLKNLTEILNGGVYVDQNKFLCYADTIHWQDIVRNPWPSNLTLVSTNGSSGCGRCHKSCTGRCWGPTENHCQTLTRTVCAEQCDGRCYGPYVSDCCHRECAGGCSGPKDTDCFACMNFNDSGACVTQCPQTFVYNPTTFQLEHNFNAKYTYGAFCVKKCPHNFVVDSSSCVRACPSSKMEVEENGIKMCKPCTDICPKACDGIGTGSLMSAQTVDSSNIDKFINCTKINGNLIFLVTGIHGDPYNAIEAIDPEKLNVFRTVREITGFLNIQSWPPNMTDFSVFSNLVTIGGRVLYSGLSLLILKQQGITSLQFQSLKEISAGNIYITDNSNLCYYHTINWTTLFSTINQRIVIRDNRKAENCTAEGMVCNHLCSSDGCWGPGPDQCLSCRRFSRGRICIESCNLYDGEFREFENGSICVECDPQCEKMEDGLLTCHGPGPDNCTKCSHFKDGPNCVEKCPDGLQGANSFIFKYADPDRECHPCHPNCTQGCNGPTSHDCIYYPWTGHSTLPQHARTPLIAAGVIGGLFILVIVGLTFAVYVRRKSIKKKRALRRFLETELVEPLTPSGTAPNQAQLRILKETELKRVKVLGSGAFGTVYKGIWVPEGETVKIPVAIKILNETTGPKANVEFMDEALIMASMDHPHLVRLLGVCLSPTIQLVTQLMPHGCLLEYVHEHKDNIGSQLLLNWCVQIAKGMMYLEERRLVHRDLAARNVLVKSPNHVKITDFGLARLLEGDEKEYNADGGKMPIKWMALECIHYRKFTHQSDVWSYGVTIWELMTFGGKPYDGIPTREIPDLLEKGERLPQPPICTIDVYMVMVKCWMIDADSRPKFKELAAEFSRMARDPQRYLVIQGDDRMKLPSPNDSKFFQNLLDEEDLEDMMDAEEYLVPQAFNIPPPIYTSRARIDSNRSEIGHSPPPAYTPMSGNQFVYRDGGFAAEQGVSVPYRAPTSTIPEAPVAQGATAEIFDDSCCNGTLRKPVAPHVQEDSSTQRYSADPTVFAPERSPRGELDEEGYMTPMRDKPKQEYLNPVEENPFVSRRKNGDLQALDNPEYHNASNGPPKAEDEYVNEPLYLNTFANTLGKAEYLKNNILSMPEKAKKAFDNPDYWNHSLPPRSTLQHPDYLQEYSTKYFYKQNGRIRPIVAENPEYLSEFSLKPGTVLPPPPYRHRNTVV
For test [9] the target is unchanged. As to conditions: at 10 µM.
Test [10] has as its target Focal adhesion kinase 1 (Homo sapiens) (UniProt Q05397). The note with it: at 1 µM.

Focal adhesion kinase 1 (Homo sapiens), sequence (Q05397 2-1052 limits assumed): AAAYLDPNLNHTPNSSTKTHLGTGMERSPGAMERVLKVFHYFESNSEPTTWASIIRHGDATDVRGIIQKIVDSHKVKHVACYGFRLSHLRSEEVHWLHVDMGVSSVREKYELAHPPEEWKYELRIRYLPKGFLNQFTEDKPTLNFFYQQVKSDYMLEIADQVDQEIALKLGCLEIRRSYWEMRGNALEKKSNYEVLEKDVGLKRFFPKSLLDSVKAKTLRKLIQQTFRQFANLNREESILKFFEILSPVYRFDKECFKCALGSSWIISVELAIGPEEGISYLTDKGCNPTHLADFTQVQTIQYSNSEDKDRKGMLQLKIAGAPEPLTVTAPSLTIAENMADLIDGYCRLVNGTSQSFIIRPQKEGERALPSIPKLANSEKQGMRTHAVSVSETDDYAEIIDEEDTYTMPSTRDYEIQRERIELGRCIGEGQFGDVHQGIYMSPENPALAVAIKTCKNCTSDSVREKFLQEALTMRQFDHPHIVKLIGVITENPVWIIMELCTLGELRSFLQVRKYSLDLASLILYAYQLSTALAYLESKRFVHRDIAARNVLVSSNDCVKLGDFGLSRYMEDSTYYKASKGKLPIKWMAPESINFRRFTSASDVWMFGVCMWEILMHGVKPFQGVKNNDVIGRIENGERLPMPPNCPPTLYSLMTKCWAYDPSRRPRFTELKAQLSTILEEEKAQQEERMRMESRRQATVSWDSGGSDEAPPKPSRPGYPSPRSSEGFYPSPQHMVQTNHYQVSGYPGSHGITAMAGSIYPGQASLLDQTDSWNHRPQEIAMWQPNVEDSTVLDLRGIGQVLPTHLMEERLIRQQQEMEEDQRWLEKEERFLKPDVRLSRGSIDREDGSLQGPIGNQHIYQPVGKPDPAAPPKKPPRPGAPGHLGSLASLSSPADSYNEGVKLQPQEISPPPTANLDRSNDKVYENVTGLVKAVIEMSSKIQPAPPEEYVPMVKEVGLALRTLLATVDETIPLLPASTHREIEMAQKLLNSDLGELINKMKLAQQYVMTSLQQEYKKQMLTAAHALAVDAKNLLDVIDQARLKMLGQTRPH

Turning to `O=C1NC(=O)c2cc(Nc3ccc(F)cc3)c(Nc3ccc(F)cc3)cc21`, the residual activity (as a rule, the signal under treatment as a percentage of the control signal) in test [1] is 60%; in test [2] it was 105%; in test [3], 69%; in [4], 100% (inactive); in test [5], 105%; in test [6], 95%. The residual activity in test [7] was 56%; in [8], 87%; in test [9], 35%; in [10] it was 137%.
